Laboratory results taken from article PMC4336329 (PLoS ONE, 2015).
The whole screen tested about 310,000 compounds, of which about 14,000 (4.5%) showed an effect of 50% or more. Effects have a minus sign here. Only a selection was taken, and strong results are over-represented in it overall.

The molecules below were run against human ether-à-go-go-related gene (hERG) potassium channel (human, UniProt Q12809) (assay: primary screen, population patch clamp on CHO cells stably expressing hERG; higher = less effect of the substance).
human ether-à-go-go-related gene (hERG) potassium channel, sequence (Q12809 whole entry, looked up): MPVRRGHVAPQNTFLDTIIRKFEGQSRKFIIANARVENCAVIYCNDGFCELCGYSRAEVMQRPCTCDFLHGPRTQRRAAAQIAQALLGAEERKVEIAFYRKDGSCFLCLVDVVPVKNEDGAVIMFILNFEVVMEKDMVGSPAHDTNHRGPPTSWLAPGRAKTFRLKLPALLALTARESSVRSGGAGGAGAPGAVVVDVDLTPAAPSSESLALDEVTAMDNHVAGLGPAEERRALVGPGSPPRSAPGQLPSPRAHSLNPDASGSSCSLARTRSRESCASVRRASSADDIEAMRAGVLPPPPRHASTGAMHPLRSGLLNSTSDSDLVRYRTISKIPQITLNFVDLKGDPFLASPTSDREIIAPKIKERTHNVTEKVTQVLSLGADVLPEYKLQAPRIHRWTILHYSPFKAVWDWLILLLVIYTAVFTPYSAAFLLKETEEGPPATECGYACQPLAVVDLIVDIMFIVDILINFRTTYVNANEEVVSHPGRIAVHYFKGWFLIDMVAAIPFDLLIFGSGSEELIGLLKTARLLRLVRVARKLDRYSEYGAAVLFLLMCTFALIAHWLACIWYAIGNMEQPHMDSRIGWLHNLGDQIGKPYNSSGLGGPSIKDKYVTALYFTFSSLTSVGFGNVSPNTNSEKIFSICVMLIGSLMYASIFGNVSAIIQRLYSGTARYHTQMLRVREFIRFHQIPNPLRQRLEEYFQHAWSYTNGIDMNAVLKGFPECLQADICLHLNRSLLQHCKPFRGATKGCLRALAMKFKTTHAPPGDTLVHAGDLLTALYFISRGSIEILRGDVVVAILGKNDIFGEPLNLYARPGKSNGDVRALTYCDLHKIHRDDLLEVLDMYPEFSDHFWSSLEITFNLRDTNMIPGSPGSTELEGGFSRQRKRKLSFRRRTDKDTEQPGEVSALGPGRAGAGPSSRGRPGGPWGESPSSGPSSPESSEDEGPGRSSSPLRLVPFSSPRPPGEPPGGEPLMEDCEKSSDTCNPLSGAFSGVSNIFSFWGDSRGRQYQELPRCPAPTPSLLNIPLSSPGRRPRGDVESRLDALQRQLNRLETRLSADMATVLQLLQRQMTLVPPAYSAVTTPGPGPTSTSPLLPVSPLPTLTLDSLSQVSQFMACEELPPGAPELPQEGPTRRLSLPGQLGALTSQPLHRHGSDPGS
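Note: peak tail current of the secondary pulse compared with the same well before compound.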

Row | SMILES | hERG current change (%, negative = inhibition) at 10uM [%]
1 | CN(C)C(CNC(=O)c1ccccc1C(F)(F)F)c1ccco1 (centres unmarked) | 7.83
2 | CC12CCC(=O)N1C(C(=O)Nc1ccc(F)cc1)CS2 (centres unmarked) | 12.4
3 | CCCCc1cc(O)c(CCCC)c(O)c1 | -34.1
4 | COc1ccccc1CN1CCN(C(c2ccccc2)c2ccccc2)CC1.O=C(O)C(=O)O | -55.1
5 | CCOC(=O)c1ccc(NC(=O)COc2cc3oc(=O)c(CC(C)O)c(C)c3cc2Cl)cc1 (centres unmarked) | 13.7
6 | COc1ccccc1C1CC(c2ccc(NS(C)(=O)=O)cc2)=NN1S(=O)(=O)c1ccccc1 (centres unmarked) | -69.6
7 | Cc1cccc(CN2CCCC(C(=O)N3CCCCC3)C2)c1.O=C(O)C(=O)O (centres unmarked) | 15.5
8 | CN1CCN(c2ccc(Cl)cc2NC(=O)/C=C/c2cccc(F)c2)CC1 | -69.9
9 | Cc1sc2ncnc(N3CCC(C(=O)Nc4ccc(Cl)c(Cl)c4)CC3)c2c1C | -7.26
10 | CC(=O)Cc1ccccc1OC(=O)c1ccco1 | 23.6
11 | CCOC(=O)C1(CCc2ccccc2)CCN(C(=O)CN2CCOC2=O)CC1 | 14.6
12 | O=C(NC1CCN(Cc2ccccc2)CC1)c1cc(Br)c(Br)[nH]1 | -2.75
13 | COc1ccc(NS(=O)(=O)c2cc(C)ccc2OC)cc1OC | 10.5
14 | Cc1ccc(NC2CCCN(C(=O)c3ccc(F)cc3)C2)cc1C (centres unmarked) | -9.71
15 | O=C(Nc1ccccc1Oc1cccnc1)C1CCCN(Cc2ccc(F)cc2)C1 (centres unmarked) | -36.2
16 | CCOc1cc(C(=O)Nn2cnnc2)cc(OCC)c1OCC | 13.8
17 | O=C(NCC(c1ccco1)N1CCc2ccccc21)c1ccccc1F (centres unmarked) | -19.8
18 | COC1(OC)N=C(N)C2(C#N)C(c3ccc(F)cc3)C12C#N (centres unmarked) | 5
19 | CC1CCN(c2nc(-c3ccc(F)cc3)cc(C(F)(F)F)n2)CC1 | 15.6
20 | COC(=O)c1ccc(N2CCN(C)CC2)c(NC(=O)COc2ccccc2)c1 | -43.9
21 | COc1ccc(S(=O)(=O)N2CCOC23CCN(S(=O)(=O)c2ccccc2)CC3)cc1 | 8.72

Row | SMILES | hERG current change (%, negative = inhibition) at 10uM [%]
22 | COc1ccc(Br)c(C(=O)NNC(=O)c2ccc(NS(=O)(=O)c3cccs3)cc2)c1 | 12.6
23 | COc1ccc(CCNC(=O)COC(=O)c2cnc(C)cn2)cc1 | 11.3
24 | N#Cc1c(NCCO)nc(NCc2ccccc2)c2c1CCN(Cc1ccccc1)C2 | -27.1
25 | CC(C)CCC(O)(CCC(C)C)C(=O)NNc1ccccc1 | -0.649
26 | O=C(COC(=O)c1ccccc1O)Nc1ccc(OC(F)F)cc1 | 2.74
27 | O=C(C1CCCC1)N1CCC(CO)(Cc2ccccc2Cl)CC1 | -44.3
28 | COc1cccc(-n2c(CN3CCN(c4ccccn4)CC3)nc3ccc([N+](=O)[O-])cc3c2=O)c1 | -40
29 | O=C(Nc1cccc(C(=O)N2CCN(c3cccc(Cl)c3)CC2)c1)c1ccccc1 | 4.69
30 | O=C(N1CCOCC1)N1CCN(S(=O)(=O)N2CCOCC2)CC1 | 11.3
31 | O=C(Nc1ccc(-n2cnnn2)cc1)C1CCCN1C(=O)Nc1ccc(Br)cc1 (centres unmarked) | -79.9
32 | CN(C)P1(N(C)C)=Nc2c(c(N)nn2C)C(c2ccccc2)=N1 | -6.87
33 | Cc1c(C)c2ccc(OS(C)(=O)=O)cc2oc1=O | -58.4
34 | O=C(Nc1ccc(Br)cc1)C1CCCN(C2=NS(=O)(=O)c3ccccc32)C1 (centres unmarked) | -29.1
35 | O=CN1CCCN(Cc2nc(Cc3ccccc3F)no2)CC1 | 16.1
36 | COc1cccc(-c2nc(CS(=O)(=O)CC(=O)NCCc3ccccc3)c(C)o2)c1 | 0.232
37 | O=C(Cn1ncn2c(cc3ccccc32)c1=O)NCCC1=CCCCC1 | 7.76
38 | CC(C)(C)C(=O)Nc1ccc(F)cc1[N+](=O)[O-] | 5.56
39 | CCc1nnc(NC(=O)CN2CCN(c3nc(-c4ccccc4)cs3)CC2)s1 | -11.8
40 | Nc1cc(Cl)cc(C(=O)O)c1Cl | 15.9
41 | CCOc1ccc(NC(=O)CN2CCN(S(=O)(=O)c3ccc(Cl)cc3)CC2)cc1 | -9.26
42 | O=C(c1cc2ccccc2oc1=O)N1CCN(c2ncccn2)CC1 | 8.16

Row | SMILES | hERG current change (%, negative = inhibition) at 10uM [%]
43 | Cc1cccc(C(=O)NCC(=O)N2CCC2)c1 | 2.59
44 | CCCCN1C(=O)C(=O)N(CC(=O)Nc2cc(S(=O)(=O)N(C)C)ccc2C)C1=O | 6.6
45 | N#Cc1ccc(NC(=O)CCc2ccc(S(=O)(=O)N3CCOCC3)cc2)cc1 | -51.5
46 | O=C1NCCN1CCNS(=O)(=O)c1cc(C(F)(F)F)cc(C(F)(F)F)c1 | 17.2
47 | CN(C(=O)c1ccc(OC2CCN(CCc3ccccc3)CC2)cc1)C1CCOCC1 | -9.93
48 | Cn1c(=O)[nH]c2nncnc2c1=O | -13
49 | CCOC(=O)C(C(=O)OCC)N(C#N)c1nc(OC)nc(N(C)C)n1 | -4.52
50 | Cc1ccc(S(=O)(=O)NCC(=O)N(c2ccccc2)C(C(=O)NCc2ccccc2)c2ccco2)cc1 (centres unmarked) | -6.04
51 | O=S(=O)(c1cccc(-c2nnc(SC(F)F)n2-c2ccccc2)c1)N1CCCCC1 | -30.3
52 | Clc1cccc(Cl)c1C1N2CCCN12 (centres unmarked) | 11.4
53 | Cc1ccc(C(=O)OCc2nnc(-c3ccccc3)o2)s1 | -7.37
54 | CN(C)CCN(C(=O)c1ccc2ccccc2c1)c1nc2ccc(F)cc2s1.Cl | 11.1
55 | O=P(c1ccccc1)(c1ccccc1)c1nc(-c2ccc(Cl)cc2)oc1N1CCOCC1 | -74.1
56 | CC(C)OP(=O)(c1ccccc1)c1ccccc1 | -3.71
57 | COc1ccc(S(=O)(=O)N2CCOC2CNC(=O)C(=O)NCc2ccncc2)cc1OC (centres unmarked) | 10.3
58 | O=C(NCCc1ccccc1)C1CCN(C(=O)Nc2ccccc2)CC1 | 8.37
59 | O=[N+]([O-])c1cccc(/C=N/NC2=NCCCCC2)c1 | -83
60 | CCOC(=O)C1CCCN(Cc2ccccc2OCC)C1 (centres unmarked) | -2.92
61 | CS(=O)(=O)NCCCCNc1ccc(C(F)(F)F)cc1[N+](=O)[O-] | -56.8
62 | O=C(CCN1C(=O)/C(=C\c2cccc(Br)c2)SC1=S)NCCCN1CCOCC1 | -63.4
